Records with an inconclusive call do not appear. A call without a number means that no potency is given here. Active and inactive are the calls of the source. The call rests on the fitted dose curve; in most records, active means well fitted cell-killing curve with a large enough effect; inconclusive means small, poorly fitted or top-dose-only effect; inactive means no such curve, though single readings can be large or run the other way.
Assay: Quantitative High-Throughput drug screen in 47 multiple myeloma cell lines against the NCATS MIPE library collection: NCIH929_DSMZ cell viability assay (AID 1918978); further: nearly all actives have a fitted effect of over 35% in size
Details: NCI-H929 myeloma viability, CellTiter-Glo ATP, 48 h; series mostly up to 45.8 µM
Method in brief: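 ATP-based luminescence (CellTiter-Glo, 5 min RT incubation) quantified surviving cells following two days' treatment with MIPE 4.0 agents at 37 °C, 5% CO2.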
Potency means the concentration at half of the fitted maximal effect.

Row | Compound | Potency
1 | CN1CCN2c3ncccc3Cc3ccccc3C2C1 (centres undefined) | inactive
2 | COc1cc2ncnc(Nc3cc(Br)c(O)c(Br)c3)c2cc1OC | inactive
3 | CS(=O)(=O)c1ccc(C2=C(c3ccccc3)C(=O)OC2)cc1 | inactive
4 | CC=C1C2C=C(C)CC1(N)c1ccc(=O)[nH]c1C2 (centres undefined) | inactive
5 | COc1ccc(-c2cc(=O)c3c(O)cc(O[C@@H]4O[C@H](CO[C@@H]5O[C@@H](C)[C@H](O)[C@@H](O)[C@@H]5O)[C@@H](O)[C@H](O)[C@@H]4O)cc3o2)cc1O | 9.35 µM (active)
6 | O=C(CC12CC3CC(CC(C3)C1)C2)Nc1cccc2nc(NCCNCCO)ccc12 | 2.35 µM (active)
7 | CON(C)C(=O)N1N=C(c2cc(F)ccc2F)S[C@]1(CCCN)c1ccccc1 | inactive
8 | CC(=O)N1CCN(c2ccc(OCc3nn(C)c(C)c3-c3cccc4c(CCCOc5cc(C)c(Cl)c(C)c5)c(C(=O)O)n(Cc5cccnc5)c34)cc2)CC1 | 2.96 µM (active)
9 | CCOC(=O)[C@H](CCc1ccccc1)N[C@@H](C)C(=O)N1CCCC1C(=O)O (some centres undefined) | inactive
10 | Cc1cn([C@@H]2C[C@@H](O)[C@H](CO)O2)c(=O)[nH]c1=O | inactive
11 | Cc1ccc2c(c1)c1c(n2CCc2ccc(C)nc2)CCN(C)C1 | inactive
12 | CCC(=C(CC)c1ccc(O)cc1)c1ccc(O)cc1 | 16.6 µM (active)
13 | O=C(c1ccc(F)c(F)c1Nc1ccc(I)cc1F)N1CC(O)([C@H]2CCCCN2)C1 | 14.8 µM (active)
14 | CCc1cc(-c2n[nH]c(C)c2-c2ccc3c(c2)OCCO3)c(O)cc1O | 8.33 µM (active)
15 | C[C@@H]1C[C@H]2[C@@H]3CCC4=CC(=O)C=C[C@]4(C)[C@@]3(F)[C@@H](O)C[C@]2(C)[C@@]1(O)C(=O)CO | inactive
16 | CCC(c1ccc(O)cc1)C(CC)c1ccc(O)cc1 (centres undefined) | inactive
17 | CNC(=O)[C@H](Cc1ccccc1)NC(=O)[C@H](CC(C)C)[C@H](CSc1cccs1)C(=O)NO | 9.35 µM (active)
18 | CN1CCN(c2ncc(-c3cc(Cl)cc(Cl)c3Cl)c(N)n2)CC1 | 23.5 µM (active)
19 | COc1cc(Nc2nc3ccccc3nc2NS(=O)(=O)c2ccc(NC(=O)c3ccc(C)c(OC)c3)cc2)cc(OC)c1 | 14.8 µM (active)
20 | O=C1C(CCC(O)c2ccc(F)cc2)C(c2ccc(O)cc2)N1c1ccc(F)cc1 (centres undefined) | inactive
21 | C=C1c2cccc(O)c2C(O)=C2C(=O)[C@@]3(O)C(O)=C(C(N)=O)C(=O)[C@@H](N(C)C)[C@@H]3[C@@H](O)[C@H]12 | inactive
22 | CC1=C(C(=O)Nc2cc3cn[nH]c3cc2F)C(c2ccc(C(F)(F)F)cc2)CC(=O)N1 (centres undefined) | inactive
23 | C[C@@H](O)[C@H]1C(=O)N2C(C(=O)OCOC(=O)C(C)(C)C)=C(SC3CN(C4=NCCS4)C3)[C@H](C)[C@H]12 | inactive
24 | O=C(O)c1ccc(O)c2ncc(N3CCOCC3)cc12 | 18.7 µM (active)

From PubChem BioAssay (NCATS)
